PubChem BioAssay (Tox21)
Inconclusive results are not listed. Activity calls are given as the source filed them. Calls come from the whole dose curve; as a rule, active = well fitted curve in the direction sought with a large enough effect in the repeat runs; inconclusive = weak or mixed curves; inactive = no such curve, though single readings can be large; an effect the other way counts as inactive or inconclusive.

Tests used:
[1] = A CellTox Green Cytotoxicity Assay to monitor cytotoxicity in HEK293 cells - 40 hour (AID 1224871); note: nearly all actives have a fitted effect of over 45% in size
Outline: (§1)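 HEK293 cells, 600/well, were preincubated 5 hours and then exposed to compounds at 37 C for up to 40 hours. A cell-impermeant cyanine dye staining dead-cell DNA was read by fluorescence at 0, 8, 16, 24, 32 and 40 h time points.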

[2] = qHTS RealTime-Glo MT Cell Viability Assay in HEK293 cells - 16 hour (AID 1224872); note: top concentration of the series differs between compounds; nearly all actives have a fitted effect of over 50% in size
Outline: (§2)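 Nonlytic real-time viability readout: viable cells convert prosubstrate to NanoLuc substrate, giving luminescence proportional to live cell number. HEK293, 600 cells/well, compound added after 5 h, continuous culture at 37 C.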

[3] = qHTS RealTime-Glo MT Cell Viability Assay in HepG2 cells - 8 hour (AID 1224873); note: nearly all actives have a fitted effect of over 55% in size
Outline: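 HepG2 cells mixed with RealTime-Glo MT reagents (NanoLuc plus cell-permeant prosubstrate) were seeded at 600 cells/well, incubated 5 h at 37 C/5% CO2, then pinned with compounds in DMSO; nonlytic luminescence tracked viability during 40 h treatment.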

[4] = qHTS RealTime-Glo MT Cell Viability Assay in HEK293 cells - 40 hour (AID 1224874); settings: RealTime-Glo luminescence; max response: active compounds read low; note: nearly all actives have a fitted effect of over 50% in size
Outline: (§3)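 600 cells/well were plated with the nonlytic NanoLuc/prosubstrate reagent, pre-incubated 5 h, then given 23 nL of compound in DMSO. Incubation at 37 C for 40 h, with luminescence from viable-cell-reduced substrate read repeatedly from 0 h.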

[5] = A CellTox Green Cytotoxicity Assay to monitor cytotoxicity in HEK293 cells - 24 hour (AID 1224875); note: series mostly up to about 77 µM; nearly all actives have a fitted effect of over 45% in size
Outline: as §1

[6] = A CellTox Green Cytotoxicity Assay to monitor cytotoxicity in HepG2 cells - 16 hour (AID 1224876); note: nearly all actives have a fitted effect of over 45% in size
Outline: (§4)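 HepG2 cells, 600/well, preincubated 5 h with CellTox Green dye, then exposed to Tox21 compounds in DMSO at 37 C for up to 40 h. Dead-cell DNA fluorescence read at the indicated time point.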

[7] = qHTS RealTime-Glo MT Cell Viability Assay in HepG2 cells - 32 hour (AID 1224877); note: nearly all actives have a fitted effect of over 55% in size
Outline: (§5)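 Luminescence read-out: viable HepG2 cells reduce a prosubstrate to a NanoLuc substrate, giving a signal proportional to live cell number. Reads taken at 0, 8, 16, 24, 32 and 40 h of compound exposure at 37 C.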

[8] = A CellTox Green Cytotoxicity Assay to monitor cytotoxicity in HepG2 cells - 24 hour (AID 1224878); note: nearly all actives have a fitted effect of over 45% in size
Outline: as §4

[9] = A CellTox Green Cytotoxicity Assay to monitor cytotoxicity in HepG2 cells - 40 hour (AID 1224879); note: nearly all actives have a fitted effect of over 40% in size
Outline: as §4

[10] = qHTS RealTime-Glo MT Cell Viability Assay in HEK293 cells - 0 hour (AID 1224880)
Outline: as §3

[11] = A CellTox Green Cytotoxicity Assay to monitor cytotoxicity in HEK293 cells - 32 hour (AID 1224881); note: nearly all actives have a fitted effect of over 40% in size
Outline: as §1

[12] = A CellTox Green Cytotoxicity Assay to monitor cytotoxicity in HepG2 cells - 0 hour (AID 1224882); note: nearly all actives have a fitted effect of over 35% in size
Outline: as §4

[13] = A CellTox Green Cytotoxicity Assay to monitor cytotoxicity in HepG2 cells - 32 hour (AID 1224883); note: nearly all actives have a fitted effect of over 50% in size
Outline: as §4

[14] = A CellTox Green Cytotoxicity Assay to monitor cytotoxicity in HEK293 cells - 8 hour (AID 1224884); note: nearly all actives have a fitted effect of over 35% in size
Outline: as §1

[15] = qHTS RealTime-Glo MT Cell Viability Assay in HepG2 cells - 16 hour (AID 1224885); note: nearly all actives have a fitted effect of over 50% in size
Outline: as §5

[16] = qHTS RealTime-Glo MT Cell Viability Assay in HEK293 cells - 24 hour (AID 1224886)
Outline: as §2

[17] = qHTS RealTime-Glo MT Cell Viability Assay in HEK293 cells - 8 hour (AID 1224887)
Outline: as §3

[18] = A CellTox Green Cytotoxicity Assay to monitor cytotoxicity in HEK293 cells - 16 hour (AID 1224888); note: nearly all actives have a fitted effect of over 35% in size
Outline: as §1

[19] = A CellTox Green Cytotoxicity Assay to monitor cytotoxicity in HepG2 cells - 8 hour (AID 1224890); note: nearly all actives have a fitted effect of over 45% in size
Outline: as §4

[20] = qHTS RealTime-Glo MT Cell Viability Assay in HepG2 cells - 0 hour (AID 1224889); note: nearly all actives have a fitted effect of over 50% in size
Outline: as §5
% is set by controls: 0 for no effect and ±100 for the full control effect.

CNC(=O)N(C)c1nc2ccccc2s1
inactive: Potency [1] | Potency [2] | Potency [3] | max response [4] -18.7% | Potency [5] | Potency [6] | Potency [7] | Potency [8] | Potency [9] | outcome [10] | Potency [11] | outcome [12] | Potency [13] | Potency [14] | Potency [15] | Potency [16] | Potency [17] | Potency [18] | Potency [19]

CN/C(=N\[N+](=O)[O-])NCC1CCOC1 (stereo not given)
inactive: Potency [1] | Potency [2] | Potency [3] | max response [4] 4.22% | Potency [5] | Potency [6] | Potency [7] | Potency [8] | Potency [9] | outcome [10] | Potency [11] | outcome [12] | Potency [13] | Potency [14] | Potency [15] | Potency [16] | Potency [17] | Potency [18] | Potency [20] | Potency [19]

Oc1c(Cl)cccc1Cl
inactive: Potency [1] | Potency [2] | Potency [3] | max response [4] 0.323% | Potency [5] | Potency [6] | Potency [7] | Potency [8] | Potency [9] | outcome [10] | Potency [11] | outcome [12] | Potency [13] | Potency [14] | Potency [15] | Potency [16] | Potency [18] | Potency [20] | Potency [19]

CC(=O)CC(c1ccc(Cl)cc1)c1c(O)c2ccccc2oc1=O (stereo not given)
inactive: Potency [1] | Potency [2] | Potency [3] | max response [4] -9.42% | Potency [5] | Potency [6] | Potency [7] | Potency [8] | Potency [9] | outcome [10] | Potency [11] | outcome [12] | Potency [13] | Potency [14] | Potency [15] | Potency [16] | Potency [18] | Potency [20] | Potency [19]

CSc1ccc(C(=O)C(C)(C)N2CCOCC2)cc1
inactive: Potency [1] | Potency [2] | Potency [3] | max response [4] 0.297% | Potency [5] | Potency [6] | Potency [7] | Potency [8] | Potency [9] | outcome [10] | Potency [11] | outcome [12] | Potency [13] | Potency [14] | Potency [15] | Potency [16] | Potency [18] | Potency [20] | Potency [19]

O=[N+]([O-])c1cccc(O)c1
inactive: Potency [1] | Potency [2] | Potency [3] | max response [4] 4.13% | Potency [5] | Potency [6] | Potency [7] | Potency [8] | Potency [9] | outcome [10] | Potency [11] | outcome [12] | Potency [13] | Potency [14] | Potency [15] | Potency [16] | Potency [17] | Potency [18] | Potency [20] | Potency [19]

CCC(Cl)[N+](=O)[O-] (stereo not given)
inactive: Potency [1] | Potency [2] | Potency [3] | max response [4] 4.31% | Potency [5] | Potency [6] | Potency [7] | Potency [8] | Potency [9] | outcome [10] | Potency [11] | outcome [12] | Potency [13] | Potency [14] | Potency [16] | Potency [17] | Potency [18] | Potency [20] | Potency [19]

CN1CCN(C(=O)O[C@H]2c3nccnc3C(=O)N2c2ccc(Cl)cn2)CC1
inactive: Potency [1] | Potency [2] | Potency [3] | max response [4] 6.06% | Potency [5] | Potency [6] | Potency [7] | Potency [8] | Potency [9] | outcome [10] | Potency [11] | outcome [12] | Potency [13] | Potency [14] | Potency [16] | Potency [17] | Potency [18] | Potency [20] | Potency [19]

CC(C(=O)c1ccccc1)N(C)C (stereo not given)
inactive: Potency [1] | Potency [2] | Potency [3] | max response [4] 2.47% | Potency [5] | Potency [6] | Potency [7] | Potency [8] | Potency [9] | outcome [10] | Potency [11] | outcome [12] | Potency [13] | Potency [14] | Potency [15] | Potency [16] | Potency [17] | Potency [18] | Potency [19]

N#CC(O)c1ccccc1 (stereo not given)
inactive: Potency [1] | Potency [2] | Potency [3] | max response [4] 19.9% | Potency [5] | Potency [6] | Potency [7] | Potency [8] | Potency [9] | outcome [10] | Potency [11] | outcome [12] | Potency [13] | Potency [14] | Potency [15] | Potency [16] | Potency [17] | Potency [18] | Potency [20] | Potency [19]

CCN(CC)c1nc(C)cc(OP(=S)(OC)OC)n1
inactive: Potency [1] | Potency [2] | Potency [3] | max response [4] 2.28% | Potency [5] | Potency [6] | Potency [7] | Potency [8] | Potency [9] | outcome [10] | Potency [11] | outcome [12] | Potency [13] | Potency [14] | Potency [15] | Potency [16] | Potency [18] | Potency [20] | Potency [19]

O=C1c2ccccc2C(=O)c2ccccc21
inactive: cytotoxicity increase [1] -0.882% [at 15.8 µM] | activity change, negative = cytotoxicity [2] 16.4% [at 15.8 µM] | viability change, negative = cytotoxic [3] 0.64% [at 15.8 µM] | max response [4] 18.9% | activity change [5] 6.87% [at 15.8 µM, active compounds read high] | cytotoxicity increase [6] 8.1% [at 15.8 µM] | activity change, negative = cytotoxic [7] 1.27% [at 15.8 µM] | cytotoxicity [8] 6.42% [at 15.8 µM] | cytotoxicity increase [9] 18.9% [at 15.8 µM] | activity change, negative = cytotoxicity [10] 1.83% [at 15.8 µM] | cytotoxicity increase [11] 6.55% [at 15.8 µM] | cytotoxicity [12] 5.37% [at 15.8 µM] | cytotoxicity increase [13] 7.1% [at 15.8 µM] | cytotoxicity increase [14] 6.23% [at 15.8 µM] | activity change, negative = cytotoxic [15] 1.58% [at 15.8 µM] | activity change, negative = cytotoxicity [16] 20.7% [at 15.8 µM] | activity change, negative = cytotoxicity [17] 16.6% [at 15.8 µM] | activity change [18] 5.38% [at 15.8 µM, active compounds read high] | cytotoxicity increase [19] 19.4% [at 15.8 µM]

CCCSP(=S)(OCC)Oc1ccc(Cl)cc1Cl (stereo not given)
inactive: Potency [1] | Potency [2] | Potency [3] | max response [4] 1.03% | Potency [5] | Potency [6] | Potency [7] | Potency [8] | Potency [9] | outcome [10] | Potency [11] | outcome [12] | Potency [13] | Potency [14] | Potency [15] | Potency [16] | Potency [18] | Potency [20] | Potency [19]
